The panel holds about 83,000 compounds, 20% with a hit somewhere; the sample as a whole holds those more often.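 Treatment: one concentration, 48 hours, 96-well format. Scoring: percent growth, with anything below 10 considered active.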 Values without a mark were called inactive. Activity calls are given as the source filed them.
test system: HL-60(TB) leukemia; experiment: NCI-60 one-dose screen, 48 h (100 = growth as untreated, 0 = no growth, -100 = all killed); conditions: 10 µM unless noted

SMILES	growth
COc1ccc(N2CCN(C(=O)c3sc4nc(C)c(Br)c(C)c4c3N)CC2)cc1	95.7%
Cc1ccc(-c2nc3nc(-c4ccc(F)cc4)nc(N4CCCNCC4)c3o2)cc1	-70.3% (active)
O=C(CCCCCCN1CC(=O)N2[C@@H](c3ccc(Cl)c(Cl)c3)c3[nH]c4ccccc4c3C[C@H]2C1=O)NO	-11.8% (active)
N#Cc1ccc(C2C3=C(CCCC3=O)OC3=C2C(=O)c2ccccc2C3=O)cc1 (stereo not given)	-21.4% (active)
Cc1nc([C@H]2CC[C@H]3[C@@H]4CCC5=CC(=O)CC[C@]5(C)[C@H]4CC[C@]23C)cs1	4.93% (active)
Cc1cc(C)cc(Nc2cc(C)nc3nc(C(F)(F)F)nn23)c1	15.4%
O=C(NOC[C@H](O)CO)c1ccc(F)c(F)c1Nc1ccc(I)cc1F	6.7% (active)
C[N+](C)(C)CC(=O)N/N=C\c1ccco1	53%
CNC(=O)c1cc(Oc2ccc(NC(=O)Nc3ccc(Cl)c(C(F)(F)F)c3)c(F)c2)ccn1	-17.4% (active)
COc1ccc(C(=O)C[C@]2(O)C(=O)Nc3c(Cl)ccc(Cl)c32)cc1	-6.62% (active)
COC(=O)[C@@H]1CC[C@]2(C)[C@H](CC[C@@H]3O[C@@]32C)[C@@]1(C)CC(=O)c1ccoc1	89.8%
CN(CCCNC(=O)Cc1ccc2ccc3cccc4ccc1c2c34)CCCNc1cc(-c2ccc3ccccc3c2)nc2ccccc12	-60.1% (active)
O=[N+]([O-])c1ccc(C(c2ccccc2)c2ccccc2)cc1	79.3%
Nc1ncnc2c1c(-c1ccc(Oc3ccccc3)cc1)nn2C[C@@H]1SSC[C@@H]1O	-0.213% (active)
O=C1c2ccccc2C(=O)c2c([N+](=O)[O-])ccc(Cl)c21	111%
O=C1c2ccccc2C(=O)N1CCCCNc1ccccc1	5.16% (active)
CNC(=O)c1c(NC(=O)c2ccc(C(C)(C)C)cc2)sc2c(CN(C)C)c(O)ccc12	-33% (active)
CCCCCCCC/C=C\CCCCCCCCOc1cccc(CC(=O)NCC[N+]2(C)CCOCC2)c1	67.6%
CCCCNc1nc(NC(C)(C)C)nc(NC(C)(C)C)n1	36.6%
O=C(/C=C/C(Cl)(Cl)Cl)Nc1ccc(Cl)cc1	34.5%

SMILES	growth
C=C1C(=O)O[C@H]2[C@H]1CC/C(COC(=O)c1cc(OC)c(OC)c(OC)c1)=C\CC[C@@]1(C)O[C@@H]21	-65.1% (active)
c1nc2ccc(-c3cc4ccc5[nH]ncc5c4c4c3CCCC4)cc2[nH]1	30.9%
O=C(c1ccccc1)c1cccc(C(Br)Br)c1	87.6%
O=C(Nc1cccc(Br)c1)Oc1cccc2cccnc12	4% [100 µM] (active)
C[C@@H]1C(=O)N(C[C@H](Cc2ccccc2)NC(=O)OCc2ccccc2)[C@]1(Cc1ccccc1)C(=O)OC(C)(C)C	81.5%
CC1(O)CCCCCC1	92.7%
Cc1cc(O)ccc1C1=NN(c2ccc(S(C)(=O)=O)cc2)C(=O)CC1	52.6%
Cc1c(NC(=O)c2sc3nc4c(cc3c2N)CN(Cc2ccccc2)CC4)cccc1C(F)(F)F	3.22% (active)
N#C/C(=C\c1ccc(-c2ccccc2F)o1)c1nc(-c2ccco2)cs1	91.2%
COC(=O)C(Cc1ccccc1)NC(=O)NC(=O)NC(=O)CI (stereo not given)	-51.3% (active)
NC(=O)c1cccc(-n2ccc3cc(NC(=O)c4ccc(N5CCOCC5)c(C(F)(F)F)c4)ccc32)n1	51.1%
CC[C@H](Nc1nc(C)nc(N)c1C#N)c1nc2cccc(NCc3ccc(C(=O)NO)cc3)c2c(=O)n1-c1ccccc1	-30.5% (active)
COc1ccc(-c2cc(-c3cccnc3)nc3sc4c(N)c(C(C)=O)c(-c5ccccc5)nc4c23)cc1OC	78%
COC1=CC(c2ccc[nH]2)=N/C1=C\c1[nH]c(C)c(C(=O)Oc2ccccc2)c1C	11.4%
O=C(/C=C/c1ccc(Cl)nc1)c1ccc(Cl)cc1Cl	67.4%
CCOc1ccc(I)cc1	128%
O=C1c2c(c3c4cc(F)ccc4oc3c3[nH]c4ccccc4c23)C(=O)N1O	41.8%
CN1CCN(C(=O)[C@]23CCC(C)(C)C[C@H]2C2=CC[C@@H]4[C@@]5(C)C/C(=C/c6cccnc6)C(=O)C(C)(C)[C@@H]5CC[C@@]4(C)[C@]2(C)CC3)CC1	-32.4% (active)
CCC1=CCC[C@@]2(C)CCC[C@@]3(C)CCCC(C)(C)[C@]1([O-])[O+]32	107%
COc1ccc(-c2nnc(COc3ccc(NC(=O)Nc4ccccc4)cc3F)o2)cc1	86.8%
